Common to all, as to experiment: DAPPL (digital affinity profiling via proximity ligation, sequencing); 10 mM Tris-HCl pH 7.5, 50 mM NaCl, 1 mM DTT, 4% glycerol, room temperature, 30 min; GST-TFs on glutathione beads, 16-mer random dsDNA library, 0.1% formaldehyde crosslink after washing; high values mean tight binding
Common to all, as to conditions: protein: recombinant; tags: N-terminal GST; dsDNA, one strand shown

One experiment concerns the target T1, ELK1 (Homo sapiens, UniProt P19419 1-428).
T1 sequence: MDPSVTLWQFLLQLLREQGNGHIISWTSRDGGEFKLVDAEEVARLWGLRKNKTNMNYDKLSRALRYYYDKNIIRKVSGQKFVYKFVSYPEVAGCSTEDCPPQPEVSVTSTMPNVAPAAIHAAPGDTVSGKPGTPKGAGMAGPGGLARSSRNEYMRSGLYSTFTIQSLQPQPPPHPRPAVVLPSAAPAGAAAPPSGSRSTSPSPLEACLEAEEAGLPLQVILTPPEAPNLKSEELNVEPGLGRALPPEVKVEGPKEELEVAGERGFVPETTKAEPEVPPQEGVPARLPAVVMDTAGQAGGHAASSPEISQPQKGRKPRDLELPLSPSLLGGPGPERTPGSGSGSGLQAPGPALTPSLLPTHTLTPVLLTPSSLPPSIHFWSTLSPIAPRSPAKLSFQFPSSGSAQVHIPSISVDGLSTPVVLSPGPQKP
A digest of the protocol:
(§1)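 A tag-only sample was pooled with DNA-barcoded human transcription factors that had been expressed in yeast as GST fusions and captured on glutathione beads. The pools were incubated for 30 min at room temperature with 200 nmole of a random double-stranded 16-mer DNA library in Tris/NaCl/DTT/glycerol buffer, then washed, crosslinked with 0.1% formaldehyde, proximity-ligated (BsaI/T4 ligase, 1 h, 37 °C), PCR-amplified and sequenced on an Illumina NextSeq500. Binding signal is each hexamer's read frequency for a factor divided by its frequency for the tag-only sample.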

For a further experiment, the target named is T2, ERG (Homo sapiens, UniProt P11308 1-479).
T2 sequence: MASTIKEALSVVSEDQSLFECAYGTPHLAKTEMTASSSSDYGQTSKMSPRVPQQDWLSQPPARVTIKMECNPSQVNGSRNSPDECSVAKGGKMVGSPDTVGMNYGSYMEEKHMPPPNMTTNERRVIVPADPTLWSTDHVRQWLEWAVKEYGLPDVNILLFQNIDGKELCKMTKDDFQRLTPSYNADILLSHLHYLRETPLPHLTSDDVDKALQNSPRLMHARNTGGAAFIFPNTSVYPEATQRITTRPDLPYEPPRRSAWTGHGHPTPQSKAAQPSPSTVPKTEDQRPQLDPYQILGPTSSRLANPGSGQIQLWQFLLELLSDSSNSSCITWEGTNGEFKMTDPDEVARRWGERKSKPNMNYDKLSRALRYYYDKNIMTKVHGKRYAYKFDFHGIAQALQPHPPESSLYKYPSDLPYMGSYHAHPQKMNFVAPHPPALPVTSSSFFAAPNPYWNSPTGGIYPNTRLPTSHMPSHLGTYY
A digest of the protocol: as §1

Another experiment deals with ELF1 (Homo sapiens, UniProt P32519 1-619). A digest of the protocol: as §1
A further experiment has as its target T3, EHF (Homo sapiens, UniProt Q9NZC4 1-300).
T3 sequence: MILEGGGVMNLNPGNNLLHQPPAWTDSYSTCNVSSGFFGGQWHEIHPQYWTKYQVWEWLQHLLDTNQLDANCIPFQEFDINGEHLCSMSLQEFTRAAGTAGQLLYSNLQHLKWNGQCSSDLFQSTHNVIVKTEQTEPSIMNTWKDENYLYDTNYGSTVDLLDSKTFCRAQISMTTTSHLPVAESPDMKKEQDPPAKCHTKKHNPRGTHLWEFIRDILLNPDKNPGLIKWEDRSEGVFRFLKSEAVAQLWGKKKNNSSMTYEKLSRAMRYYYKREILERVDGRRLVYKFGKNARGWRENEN
A digest of the protocol:
as §1

Another experiment deals with SPIB (Homo sapiens, UniProt Q01892 1-262). An outline of the steps: as §1
Another experiment concerns the target T4, ELK3 (Homo sapiens, UniProt P41970 1-407).
T4 sequence: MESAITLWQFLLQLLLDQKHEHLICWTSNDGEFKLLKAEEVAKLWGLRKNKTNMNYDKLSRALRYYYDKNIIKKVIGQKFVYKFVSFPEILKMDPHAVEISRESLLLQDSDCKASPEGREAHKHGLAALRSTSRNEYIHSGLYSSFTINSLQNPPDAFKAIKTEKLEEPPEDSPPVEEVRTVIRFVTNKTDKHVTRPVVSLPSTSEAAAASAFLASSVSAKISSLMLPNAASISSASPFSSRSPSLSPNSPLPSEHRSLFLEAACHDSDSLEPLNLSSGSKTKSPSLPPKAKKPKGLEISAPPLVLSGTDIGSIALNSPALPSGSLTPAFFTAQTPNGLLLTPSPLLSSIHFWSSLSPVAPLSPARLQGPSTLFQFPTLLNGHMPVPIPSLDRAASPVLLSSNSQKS
A digest of the protocol:
as §1

Another experiment concerns the target ETV5 (Homo sapiens, UniProt P41161 1-510). A digest of the protocol:
as §1

The target of a further experiment is T5, SPIC (Homo sapiens, UniProt Q8N5J4 1-248).
T5 sequence: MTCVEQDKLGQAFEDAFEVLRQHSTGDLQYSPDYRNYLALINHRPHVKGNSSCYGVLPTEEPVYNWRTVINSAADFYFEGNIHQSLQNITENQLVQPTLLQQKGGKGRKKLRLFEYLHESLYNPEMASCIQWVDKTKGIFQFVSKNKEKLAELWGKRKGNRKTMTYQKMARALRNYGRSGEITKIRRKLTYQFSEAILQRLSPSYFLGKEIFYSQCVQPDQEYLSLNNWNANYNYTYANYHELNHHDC
An outline of the steps: as §1

The target in the next experiment is ELF4 (Homo sapiens, UniProt Q99607 1-663). An outline of the steps: as §1
The target in the next experiment is T6, ELK4 (Homo sapiens, UniProt P28324-2 1-405).
T6 sequence: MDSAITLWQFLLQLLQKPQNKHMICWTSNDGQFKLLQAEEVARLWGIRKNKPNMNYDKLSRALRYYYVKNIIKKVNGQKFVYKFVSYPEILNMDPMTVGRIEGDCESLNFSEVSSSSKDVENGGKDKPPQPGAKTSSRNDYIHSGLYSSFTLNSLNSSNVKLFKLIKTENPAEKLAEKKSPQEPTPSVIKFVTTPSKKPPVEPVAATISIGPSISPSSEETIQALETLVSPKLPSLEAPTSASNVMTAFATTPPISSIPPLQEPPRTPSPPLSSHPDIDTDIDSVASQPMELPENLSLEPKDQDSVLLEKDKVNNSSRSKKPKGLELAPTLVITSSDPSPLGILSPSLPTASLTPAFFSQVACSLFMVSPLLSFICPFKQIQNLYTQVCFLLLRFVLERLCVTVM
An outline of the steps:
as §1

A further experiment has as its target ETV1 (Homo sapiens, UniProt P50549 1-477). A digest of the protocol: as §1
Another experiment deals with T7, ERF (Homo sapiens, UniProt P50548 1-548).
T7 sequence: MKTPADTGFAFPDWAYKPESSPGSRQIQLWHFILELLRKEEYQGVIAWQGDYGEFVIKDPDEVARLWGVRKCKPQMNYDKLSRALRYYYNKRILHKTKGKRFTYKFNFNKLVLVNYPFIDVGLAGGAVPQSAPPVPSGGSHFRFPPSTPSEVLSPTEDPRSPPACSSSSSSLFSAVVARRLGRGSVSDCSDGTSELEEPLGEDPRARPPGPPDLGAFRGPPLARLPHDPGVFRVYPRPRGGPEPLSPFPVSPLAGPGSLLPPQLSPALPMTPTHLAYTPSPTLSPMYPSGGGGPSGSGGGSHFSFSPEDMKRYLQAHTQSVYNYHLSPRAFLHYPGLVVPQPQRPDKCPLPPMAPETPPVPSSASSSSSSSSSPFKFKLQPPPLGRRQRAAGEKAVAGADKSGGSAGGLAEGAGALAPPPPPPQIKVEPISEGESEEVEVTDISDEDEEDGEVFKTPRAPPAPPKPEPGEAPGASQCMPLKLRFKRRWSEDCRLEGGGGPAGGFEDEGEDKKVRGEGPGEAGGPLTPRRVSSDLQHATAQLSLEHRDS
An outline of the steps:
as §1

The target of another experiment is T8, ETV3L (Homo sapiens, UniProt Q6ZN32 1-361).
T8 sequence: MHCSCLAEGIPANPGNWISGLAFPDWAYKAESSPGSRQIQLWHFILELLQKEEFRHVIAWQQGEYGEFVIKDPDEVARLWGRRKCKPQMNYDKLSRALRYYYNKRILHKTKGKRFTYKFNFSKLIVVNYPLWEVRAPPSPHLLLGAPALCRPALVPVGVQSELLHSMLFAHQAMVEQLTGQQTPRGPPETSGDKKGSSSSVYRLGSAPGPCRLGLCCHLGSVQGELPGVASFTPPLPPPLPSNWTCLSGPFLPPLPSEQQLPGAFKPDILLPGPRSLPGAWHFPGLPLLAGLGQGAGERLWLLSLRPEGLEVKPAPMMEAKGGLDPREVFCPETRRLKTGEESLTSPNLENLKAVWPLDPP
A digest of the protocol: as §1

A further experiment addresses T9, ETS2 (Homo sapiens, UniProt P15036 1-469).
T9 sequence: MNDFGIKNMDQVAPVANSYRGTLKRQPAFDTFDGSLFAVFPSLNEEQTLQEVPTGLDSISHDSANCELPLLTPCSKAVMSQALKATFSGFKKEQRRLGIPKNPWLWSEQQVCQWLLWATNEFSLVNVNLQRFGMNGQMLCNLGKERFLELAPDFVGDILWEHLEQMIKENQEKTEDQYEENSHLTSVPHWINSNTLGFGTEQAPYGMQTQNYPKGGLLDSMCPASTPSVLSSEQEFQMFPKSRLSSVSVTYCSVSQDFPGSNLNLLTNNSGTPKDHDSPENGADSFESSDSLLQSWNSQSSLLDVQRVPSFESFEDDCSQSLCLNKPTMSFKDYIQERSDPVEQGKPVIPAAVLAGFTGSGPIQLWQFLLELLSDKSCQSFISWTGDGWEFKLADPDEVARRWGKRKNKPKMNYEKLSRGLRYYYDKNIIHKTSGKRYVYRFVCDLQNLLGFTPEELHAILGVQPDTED
An outline of the steps: as §1

The next experiment has as its target T10, SPDEF (Homo sapiens, UniProt O95238 1-335).
T10 sequence: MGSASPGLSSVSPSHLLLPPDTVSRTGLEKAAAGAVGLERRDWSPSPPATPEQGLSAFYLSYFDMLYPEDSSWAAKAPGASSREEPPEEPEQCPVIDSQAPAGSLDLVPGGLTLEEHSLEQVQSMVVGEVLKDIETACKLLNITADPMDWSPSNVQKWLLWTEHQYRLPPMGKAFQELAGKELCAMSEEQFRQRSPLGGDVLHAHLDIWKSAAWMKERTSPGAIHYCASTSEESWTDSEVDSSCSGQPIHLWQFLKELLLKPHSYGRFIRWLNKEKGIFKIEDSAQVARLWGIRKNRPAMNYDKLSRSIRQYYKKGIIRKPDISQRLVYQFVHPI
A digest of the protocol: as §1

Another experiment addresses T11, ETV7 (Homo sapiens, UniProt Q9Y603 1-341).
T11 sequence: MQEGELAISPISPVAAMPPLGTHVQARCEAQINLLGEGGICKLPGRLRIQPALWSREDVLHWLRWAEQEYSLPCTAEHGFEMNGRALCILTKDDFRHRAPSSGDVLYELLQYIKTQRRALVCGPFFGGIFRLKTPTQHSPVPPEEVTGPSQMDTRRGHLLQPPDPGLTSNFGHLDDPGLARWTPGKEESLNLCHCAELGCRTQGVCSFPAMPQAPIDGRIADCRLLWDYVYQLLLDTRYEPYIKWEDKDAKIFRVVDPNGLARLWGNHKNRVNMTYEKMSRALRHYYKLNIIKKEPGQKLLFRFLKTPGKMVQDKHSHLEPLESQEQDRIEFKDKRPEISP
An outline of the steps: as §1

A further experiment addresses T12, ETV3 (Homo sapiens, UniProt P41162-2 1-143).
T12 sequence: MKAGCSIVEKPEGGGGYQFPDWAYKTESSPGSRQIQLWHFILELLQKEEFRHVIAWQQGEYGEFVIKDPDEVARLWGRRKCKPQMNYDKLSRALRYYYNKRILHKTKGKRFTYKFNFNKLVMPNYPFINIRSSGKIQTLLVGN
A digest of the protocol: as §1

The next experiment deals with ETV6 (Homo sapiens, UniProt P41212 1-452). An outline of the steps: as §1
Chain of ETV6 (P41212 whole entry): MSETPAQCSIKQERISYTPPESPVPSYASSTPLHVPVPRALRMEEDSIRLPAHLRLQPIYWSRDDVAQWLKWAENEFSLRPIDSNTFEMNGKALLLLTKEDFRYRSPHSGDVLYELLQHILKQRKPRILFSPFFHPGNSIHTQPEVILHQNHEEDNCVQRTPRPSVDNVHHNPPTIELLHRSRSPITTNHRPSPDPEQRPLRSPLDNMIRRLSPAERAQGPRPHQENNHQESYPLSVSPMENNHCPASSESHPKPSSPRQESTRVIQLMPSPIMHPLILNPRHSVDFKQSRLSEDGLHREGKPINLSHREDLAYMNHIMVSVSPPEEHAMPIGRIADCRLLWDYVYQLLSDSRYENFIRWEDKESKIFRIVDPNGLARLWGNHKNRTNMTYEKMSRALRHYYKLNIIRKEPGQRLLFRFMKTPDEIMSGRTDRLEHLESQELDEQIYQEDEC

Chain of ETV5 (P41161 whole entry): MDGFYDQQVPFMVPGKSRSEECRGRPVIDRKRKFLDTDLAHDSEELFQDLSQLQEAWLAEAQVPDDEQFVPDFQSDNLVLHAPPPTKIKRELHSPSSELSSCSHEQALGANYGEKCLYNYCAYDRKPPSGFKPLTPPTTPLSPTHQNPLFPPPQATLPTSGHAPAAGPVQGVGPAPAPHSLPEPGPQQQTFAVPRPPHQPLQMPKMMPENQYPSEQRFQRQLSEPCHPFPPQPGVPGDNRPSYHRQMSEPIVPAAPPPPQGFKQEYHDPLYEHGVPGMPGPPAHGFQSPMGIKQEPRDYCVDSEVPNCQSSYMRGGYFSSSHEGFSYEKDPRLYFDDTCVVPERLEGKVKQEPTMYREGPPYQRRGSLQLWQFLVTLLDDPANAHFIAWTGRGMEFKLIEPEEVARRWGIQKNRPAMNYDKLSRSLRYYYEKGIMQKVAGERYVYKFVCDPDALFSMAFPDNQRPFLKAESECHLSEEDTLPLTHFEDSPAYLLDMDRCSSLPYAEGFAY
Chain of SPIB (Q01892 whole entry): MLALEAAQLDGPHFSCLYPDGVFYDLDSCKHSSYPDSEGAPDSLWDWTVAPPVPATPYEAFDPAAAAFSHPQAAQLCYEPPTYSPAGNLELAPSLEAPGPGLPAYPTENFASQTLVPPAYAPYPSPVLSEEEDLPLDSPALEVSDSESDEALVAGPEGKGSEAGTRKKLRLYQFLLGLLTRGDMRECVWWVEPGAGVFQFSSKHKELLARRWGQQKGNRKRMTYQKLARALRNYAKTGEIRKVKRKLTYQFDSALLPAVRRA
Chain of ELF1 (P32519 whole entry): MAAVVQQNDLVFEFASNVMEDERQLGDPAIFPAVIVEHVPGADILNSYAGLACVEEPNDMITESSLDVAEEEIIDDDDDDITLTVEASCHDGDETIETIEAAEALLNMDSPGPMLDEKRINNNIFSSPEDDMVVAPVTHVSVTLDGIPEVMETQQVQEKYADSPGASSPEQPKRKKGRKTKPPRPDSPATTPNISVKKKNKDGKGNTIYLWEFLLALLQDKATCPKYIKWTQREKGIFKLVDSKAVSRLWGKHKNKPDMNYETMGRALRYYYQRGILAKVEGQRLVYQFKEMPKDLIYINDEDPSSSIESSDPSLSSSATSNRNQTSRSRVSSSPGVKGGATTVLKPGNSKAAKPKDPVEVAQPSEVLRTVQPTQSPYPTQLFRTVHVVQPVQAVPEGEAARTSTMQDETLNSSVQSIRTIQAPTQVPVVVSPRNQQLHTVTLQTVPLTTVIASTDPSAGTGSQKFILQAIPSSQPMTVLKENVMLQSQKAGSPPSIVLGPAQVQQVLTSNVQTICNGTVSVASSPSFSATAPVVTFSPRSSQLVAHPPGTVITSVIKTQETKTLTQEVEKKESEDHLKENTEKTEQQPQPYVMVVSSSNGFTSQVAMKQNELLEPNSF
Chain of ELF4 (Q99607 whole entry): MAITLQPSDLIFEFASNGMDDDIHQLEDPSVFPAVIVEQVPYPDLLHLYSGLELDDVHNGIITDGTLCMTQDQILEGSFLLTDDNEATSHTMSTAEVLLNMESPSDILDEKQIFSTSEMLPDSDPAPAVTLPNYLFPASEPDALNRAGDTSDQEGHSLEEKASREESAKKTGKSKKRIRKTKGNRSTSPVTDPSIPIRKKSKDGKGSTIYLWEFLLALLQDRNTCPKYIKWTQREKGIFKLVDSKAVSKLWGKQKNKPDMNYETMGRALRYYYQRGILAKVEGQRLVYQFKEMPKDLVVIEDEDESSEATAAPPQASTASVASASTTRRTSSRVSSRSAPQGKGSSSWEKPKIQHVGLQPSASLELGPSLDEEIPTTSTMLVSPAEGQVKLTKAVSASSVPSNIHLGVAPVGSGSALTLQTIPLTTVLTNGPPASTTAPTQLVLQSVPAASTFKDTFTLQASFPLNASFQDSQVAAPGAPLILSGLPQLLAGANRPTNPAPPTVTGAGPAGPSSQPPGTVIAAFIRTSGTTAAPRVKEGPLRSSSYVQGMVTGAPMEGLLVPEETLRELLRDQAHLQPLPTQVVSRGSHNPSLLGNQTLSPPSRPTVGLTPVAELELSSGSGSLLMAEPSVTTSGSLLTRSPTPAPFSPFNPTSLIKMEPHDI
Chain of ETV1 (P50549 whole entry): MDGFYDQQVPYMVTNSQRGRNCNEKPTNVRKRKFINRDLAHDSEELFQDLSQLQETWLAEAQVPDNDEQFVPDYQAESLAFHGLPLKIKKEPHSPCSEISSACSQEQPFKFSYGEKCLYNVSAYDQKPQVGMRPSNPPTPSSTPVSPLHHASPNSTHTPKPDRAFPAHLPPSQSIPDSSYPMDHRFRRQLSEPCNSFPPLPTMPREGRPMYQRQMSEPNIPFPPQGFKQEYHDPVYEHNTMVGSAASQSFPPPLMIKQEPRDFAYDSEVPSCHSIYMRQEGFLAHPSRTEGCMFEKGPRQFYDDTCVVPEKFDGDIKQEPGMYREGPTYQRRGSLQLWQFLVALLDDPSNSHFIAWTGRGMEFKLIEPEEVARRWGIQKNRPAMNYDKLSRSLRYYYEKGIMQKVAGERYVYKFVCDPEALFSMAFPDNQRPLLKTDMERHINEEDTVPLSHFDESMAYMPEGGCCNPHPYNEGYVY

On to TGTTGT, for which the binding signal in the experiment with ELK1 was 1.15 fold enrichment (6-mer frequency, TF over GST control); in the experiment with ERG, 1.08 fold enrichment (6-mer frequency, TF over GST control); with ELF1 it was 1.13 fold enrichment (6-mer frequency, TF over GST control); in the experiment with EHF, 1.09 fold enrichment (6-mer frequency, TF over GST control); with SPIB, 1.12 fold enrichment (6-mer frequency, TF over GST control); in the experiment with ELK3 it was 1.05 fold enrichment (6-mer frequency, TF over GST control). For the same sequence, the binding signal with ETV5 is 1.08 fold enrichment (6-mer frequency, TF over GST control); in the experiment with SPIC it was 1.23 fold enrichment (6-mer frequency, TF over GST control); with ELF4, 1.11 fold enrichment (6-mer frequency, TF over GST control); with ELK4, 1.24 fold enrichment (6-mer frequency, TF over GST control); with ETV1, 1.2 fold enrichment (6-mer frequency, TF over GST control); with ERF it was 1.02 fold enrichment (6-mer frequency, TF over GST control). Also, the binding signal was 1.15 fold enrichment (6-mer frequency, TF over GST control) with ETV3L; 1.05 fold enrichment (6-mer frequency, TF over GST control) in the experiment with ETS2; 1.21 fold enrichment (6-mer frequency, TF over GST control) with SPDEF; 1.14 fold enrichment (6-mer frequency, TF over GST control) with ETV7; 1.14 fold enrichment (6-mer frequency, TF over GST control) in the experiment with ETV3; 1.11 fold enrichment (6-mer frequency, TF over GST control) with ETV6.

For the origin of these results see publication PMC7862700, “An all-to-all approach to the identification of sequence-specific readers for epigenetic DNA modifications on cytosine”.
